Among the data in PubChem BioAssay (Tox21) are Potency, outcome and max activation values, retold here.

Assay [1] in a line: qHTS assay to identify small molecule agonists of the estrogen receptor alpha (ER-alpha) signaling pathway in the presence of an antagonist - cell viability counter screen (AID 1259386).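 Further: cells exposed to compounds for 22 h at 37 °C before the viability read; nearly all actives have a fitted effect of over 30% in size.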 Further: potency means the concentration at half of the fitted maximal effect. The procedure, abridged: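 The test measures whether compounds kill ER-alpha reporter cells (VM7Luc4E2) under antagonist co-treatment (ICI-182,780, 10.0nM). Fluorescence from CellTiter-Fluor is read after a 22hr exposure.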
Background: qHTS replaces the single test concentration by a dilution series.

The target in assay [2] is Progesterone receptor (Homo sapiens) (UniProt P06401). The assay can be described thus: qHTS assay to identify small molecule antagonists of the progesterone receptor (PR) signaling pathway (AID 1346795; active means well fitted inhibition curve with a large enough effect in the signal ratio in the repeat runs, not every such curve was filed as active; the % refers to the signal ratio; further: potency means the concentration at half of the fitted maximal effect). The procedure, abridged: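 Antagonist mode with agonist R5020 at 1 nM final and 16 hr incubation at 37C. Reporter was beta-lactamase driven by UAS in HEK293T (PR-UAS-bla), 2% charcoal-stripped serum; signal from LiveBLAzer FRET substrate, 2 hr at room temperature.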
Chain of Progesterone receptor (Homo sapiens) (P06401 whole entry, looked up): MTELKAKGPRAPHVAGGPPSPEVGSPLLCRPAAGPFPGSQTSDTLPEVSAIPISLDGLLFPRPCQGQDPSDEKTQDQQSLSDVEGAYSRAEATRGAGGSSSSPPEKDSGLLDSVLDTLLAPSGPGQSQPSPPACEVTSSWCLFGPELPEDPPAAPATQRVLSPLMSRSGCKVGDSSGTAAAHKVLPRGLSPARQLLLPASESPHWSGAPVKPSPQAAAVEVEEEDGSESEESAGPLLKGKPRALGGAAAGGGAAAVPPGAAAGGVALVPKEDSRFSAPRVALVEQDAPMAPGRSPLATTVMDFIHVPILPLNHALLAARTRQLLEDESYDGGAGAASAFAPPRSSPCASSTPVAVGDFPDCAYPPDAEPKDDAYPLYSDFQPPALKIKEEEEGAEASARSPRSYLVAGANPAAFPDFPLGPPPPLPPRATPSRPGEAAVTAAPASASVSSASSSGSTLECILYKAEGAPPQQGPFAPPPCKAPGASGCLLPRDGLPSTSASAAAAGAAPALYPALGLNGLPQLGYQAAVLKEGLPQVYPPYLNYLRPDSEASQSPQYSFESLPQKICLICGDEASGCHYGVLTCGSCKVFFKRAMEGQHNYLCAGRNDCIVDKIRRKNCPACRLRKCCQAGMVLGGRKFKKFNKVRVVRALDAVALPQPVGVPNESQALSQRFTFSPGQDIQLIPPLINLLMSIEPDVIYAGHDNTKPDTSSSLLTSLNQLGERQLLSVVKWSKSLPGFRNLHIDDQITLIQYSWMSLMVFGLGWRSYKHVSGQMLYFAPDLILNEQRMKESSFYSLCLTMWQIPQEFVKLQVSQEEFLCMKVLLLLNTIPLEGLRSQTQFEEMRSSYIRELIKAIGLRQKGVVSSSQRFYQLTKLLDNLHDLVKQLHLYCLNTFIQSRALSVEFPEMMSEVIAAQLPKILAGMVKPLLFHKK

Assay [3] can be described thus: qHTS assay to identify small molecule antagonists of the progesterone receptor (PR) signaling pathway - cell viability counter screen (AID 1346798). Further: series mostly up to about 92 µM; on the % scale 0 is the no-effect control and ±100 the full control effect; nearly all actives have a fitted effect of over 50% in size. The procedure, abridged: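 Cytotoxicity read as CellTiter-Glo luminescence (30 min, room temperature) in the same wells as the beta-lactamase readout. HEK293T PR-UAS-bla cells in charcoal-stripped 2% FBS received compound and R5020, then 16 h at 37C, 5% CO2.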

The nature of assay [4]: qHTS assay to identify small molecule antagonists of the TGF-beta/Smad signaling pathway - cell viability counter screen (AID 1346824). Further: on the % scale 0 is the no-effect control and ±100 the full control effect; nearly all actives have a fitted effect of over 50% in size. The essentials: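 Cytotoxicity counter-screen run in the same wells as the beta-lactamase Smad reporter read: CellTiter-Glo luminescence after 30 min at room temperature. HEK 293T SBE-bla cells had 5 hr compound exposure at 37 C with TGF-beta1 (0.25 ng/mL stock).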

Assay [5] can be described thus: qHTS assay to identify small molecule agonists of the TGF-beta/Smad signaling pathway - cell viability counter screen (AID 1346829). Further: top concentration of the series differs between compounds; on the % scale 0 is the no-effect control and ±100 the full control effect; nearly all actives have a fitted effect of over 45% in size. The procedure, abridged: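 In parallel with the Smad reporter read, viability of HEK 293T cells stably carrying SBE-bla is quantified by ATP luminescence following 5 hr compound treatment.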
For assay [6], the target named is Thyrotropin-releasing hormone receptor (Homo sapiens) (UniProt P34981). The assay can be described thus: qHTS assay to identify small molecule antagonists of the thyrotropin-releasing hormone receptor (TRHR) signaling pathway (AID 1346877; active means well fitted inhibition curve with a large enough effect in the repeat runs, not every such curve was filed as active; further: series mostly up to about 51 µM; on the % scale 0 is the no-effect control and ±100 the full control effect). The procedure, abridged:
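Overnight-plated (18 h, 37 °C) HEK293 cells expressing TRHR were dye-loaded 2 h, treated with compound, then stimulated with TRH at 1 nM final. Fluorescence intensity was captured every second for 3 min.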

Assay [7] has the same target. Nature of the assay: qHTS assay to identify small molecule agonists of the thyrotropin-releasing hormone receptor (TRHR) signaling pathway (AID 1346891; calls by dose curve; further: series mostly up to about 58 µM; on the % scale 0 is the no-effect control and ±100 the full control effect). The procedure, abridged: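 Agonist-mode intracellular calcium readout: kinetic fluorescence over 3 min at 1 s intervals after compound addition to TRHR-HEK293 cells (18 h seeded, 2 h dye-loaded at 37 C). Fifteen concentrations, triplicates.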

Assay [8] is described as follows: Human pregnane X receptor (PXR) small molecule agonists, qHTS cell viability counter screen (AID 1346977). Further: nearly all actives have a fitted effect of over 50% in size. Further: potency means the concentration at half of the fitted maximal effect. The essentials: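 Same-well viability read: CellTiter-Fluor added after 23 hr compound exposure, fluorescence measured 1 hr later. Cells were PXR-Luc HepG2 seeded at 2,000/well in 5% charcoal-stripped FBS medium, rested 5 hr before dosing at 37 C.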
Assay [9] is described as follows: Caspase-3/7 induction in HepG2 cells by small molecules, qHTS assay (AID 1346978). Further: on the % scale 0 is the no-effect control and ±100 the full control effect; nearly all actives have a fitted effect of over 15% in size. The essentials:
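Caspase-3/7 induction was measured by Caspase-Glo 3/7 luminescence (30 min, room temperature) after a 17 hr compound exposure of wild-type HepG2 cells seeded at 2,000 per well and pre-incubated 5 hr.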

A short description of assay [10]: Caspase-3/7 induction in CHO-K1 cells by small molecules, qHTS cell viability counter screen (AID 1346979). Further: nearly all actives have a fitted effect of over 35% in size. Further: potency means the concentration at half of the fitted maximal effect. The procedure, abridged:
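Cytotoxicity counter screen: CellTiter-Fluor added to compound-treated wild-type CHO-K1 cells at 16 h (37C, 5% CO2), fluorescence measured 1 h later; same wells as caspase-3/7 measurement.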

The nature of assay [11]: Caspase-3/7 induction in CHO-K1 cells by small molecules, qHTS assay (AID 1346980). Further: on the % scale 0 is the no-effect control and ±100 the full control effect; nearly all actives have a fitted effect of over 15% in size. The essentials:
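Luminescent Caspase-Glo 3/7 read (30min, room temperature) quantified apoptosis induction. Cells were wild-type CHO-K1, treated with compound for 17hr at 37 C and 5% CO2.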

Assay [12] can be described thus: Caspase-3/7 induction in HepG2 cells by small molecules, qHTS cell viability counter screen (AID 1346981). Further: nearly all actives have a fitted effect of over 30% in size. Further: potency means the concentration at half of the fitted maximal effect. The procedure, abridged: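 Treatment of HepG2 cells with DMSO-delivered compounds ran 16 hr at 37 C following a 5-hr pre-incubation of 2,000 cells/well. CellTiter-Fluor fluorescence, read after 1 hr, served as the viability measure in a qHTS format.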
Assay [13] has as its target Nuclear receptor subfamily 1 group I member 2 (Homo sapiens) (UniProt O75469). Nature of the assay: Human pregnane X receptor (PXR) small molecule agonists, qHTS assay (AID 1346982). Further: potency means the concentration at half of the fitted maximal effect; nearly all actives have a fitted effect of over 35% in size. The essentials: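 Stable HepG2 line reporting PXR-mediated CYP3A4 expression via luciferase. Treatment: 24 hr with compounds in DMSO at 37 C. Detection: ONE-Glo luminescence.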
The target in assay [14] is Nuclear receptor subfamily 1 group I member 2 (Rattus norvegicus) (UniProt Q9R1A7). The assay can be described thus: Rat pregnane X receptor (rPXR) activation by small molecules, qHTS assay (AID 1346983). Further: on the % scale 0 is the no-effect control and ±100 the full control effect; nearly all actives have a fitted effect of over 20% in size. The conditions noted are these: rPXR luciferase reporter cells, One-Glo luminescence, 24 h; active compounds read high. The essentials:
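Luminescent readout (One-Glo luciferase, 30 min room temperature) followed 24 hr compound treatment at 37 C of rPXR cells plated 2,000 per well and preincubated 5hr; qHTS format with compounds delivered in DMSO.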

The target of assay [15] is Nuclear receptor subfamily 1 group I member 2 (Homo sapiens) (UniProt O75469). Nature of the assay: Human pregnane X receptor (PXR) activation by small molecules, qHTS assay (AID 1346985). Further: nearly all actives have a fitted effect of over 40% in size. Further: potency means the concentration at half of the fitted maximal effect. On activation: on the % scale 0 is the no-effect control and ±100 the full control effect. The essentials: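 DPX-2 cells (HepG2 co-transfected with a PXR response element and a CYP3A4-promoter luciferase construct) were seeded at 2,000 per well, rested 5 hr at 37C, then exposed to DMSO-dissolved compounds for 24 hr. Activation was read as luciferase luminescence.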
Chain of Nuclear receptor subfamily 1 group I member 2 (Homo sapiens) (O75469 whole entry, looked up): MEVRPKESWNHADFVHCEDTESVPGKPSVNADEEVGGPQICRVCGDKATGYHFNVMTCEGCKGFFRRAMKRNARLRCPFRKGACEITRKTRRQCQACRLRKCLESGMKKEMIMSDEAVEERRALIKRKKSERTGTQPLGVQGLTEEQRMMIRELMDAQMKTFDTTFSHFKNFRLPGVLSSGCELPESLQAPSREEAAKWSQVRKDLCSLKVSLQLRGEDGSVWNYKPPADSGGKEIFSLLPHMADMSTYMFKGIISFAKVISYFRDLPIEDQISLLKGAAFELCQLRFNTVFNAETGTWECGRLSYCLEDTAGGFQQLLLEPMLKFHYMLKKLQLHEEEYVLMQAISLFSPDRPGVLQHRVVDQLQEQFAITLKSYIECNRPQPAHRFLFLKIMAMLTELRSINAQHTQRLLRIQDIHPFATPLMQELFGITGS

For assay [16], the target named is Cytochrome P450 2D6 (Homo sapiens) (UniProt P10635). The assay can be described thus: Cytochrome P450 Family 2 Subfamily D Member 6 (CYP2D6) small molecule antagonists: luciferase reporter qHTS assay (AID 1671196). Further: nearly all actives have a fitted effect of over 50% in size. Further: potency means the concentration at half of the fitted maximal effect. The procedure, abridged:
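Chemicals tested for interference with CYP2D6 activity; proluciferin substrate, NADPH regeneration, 1 h at room temperature, luminescent detection.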

A short description of assay [17]: qHTS assay to identify small molecule agonists of the progesterone receptor (PR) signaling pathway - cell viability counter screen (AID 1346799; calls by dose curve; further: on the % scale 0 is the no-effect control and ±100 the full control effect; nearly all actives have a fitted effect of over 45% in size). The essentials: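 Cytotoxicity measured by CellTiter-Glo luminescence (30 min, RT) in the same wells as the PR beta-lactamase agonist read. Those HEK293T cells had 16 h compound treatment at 37 C in 2% charcoal-stripped FBS medium.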

The nature of assay [18]: qHTS assay to identify small molecule agonists of the TGF-beta/Smad signaling pathway (AID 1346859; active means well fitted activation curve with a large enough effect in the signal ratio in the repeat runs, not every such curve was filed as active; the % refers to the signal ratio; further: potency means the concentration at half of the fitted maximal effect; on activation: series mostly up to about 77 µM; on the % scale 0 is the no-effect control and ±100 the full control effect). The essentials: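 Fluorescence (ex 405 nm; em 460 and 530 nm) was read 2 h after LiveBLAzer FRET substrate at RT. The preceding compound treatment of overnight-plated SBE-bla HEK293T cells lasted 5 h at 37 C.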
Assay [19] deals with Nuclear receptor subfamily 1 group I member 2 (Homo sapiens) (UniProt O75469). The assay can be described thus: CYP3A4 induction through human pregnane X receptor (PXR) by small molecules, qHTS assay (AID 1346984). Further: on the % scale 0 is the no-effect control and ±100 the full control effect; nearly all actives have a fitted effect of over 40% in size. The procedure, abridged: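 After 24 h at 37C with compound, DPX-2 cells (HepG2, co-transfected PXR response element and CYP3A4 promoter-luciferase) got 3uM final P450-Glo Luciferin-IPA for 3 h; One-Glo luminescence followed.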

Unmarked numbers belong to inactive results. Records with an inconclusive call do not appear. Calls of active or inactive are those of the source. Unless noted, the call rests on the fitted dose curve; in most records, active means well fitted curve in the direction sought with a large enough effect in the repeat runs; inconclusive means weak or mixed curves; inactive means no such curve, though single readings can be large; an effect the other way counts as inactive or inconclusive.

Chain of Thyrotropin-releasing hormone receptor (Homo sapiens) (P34981 whole entry, looked up): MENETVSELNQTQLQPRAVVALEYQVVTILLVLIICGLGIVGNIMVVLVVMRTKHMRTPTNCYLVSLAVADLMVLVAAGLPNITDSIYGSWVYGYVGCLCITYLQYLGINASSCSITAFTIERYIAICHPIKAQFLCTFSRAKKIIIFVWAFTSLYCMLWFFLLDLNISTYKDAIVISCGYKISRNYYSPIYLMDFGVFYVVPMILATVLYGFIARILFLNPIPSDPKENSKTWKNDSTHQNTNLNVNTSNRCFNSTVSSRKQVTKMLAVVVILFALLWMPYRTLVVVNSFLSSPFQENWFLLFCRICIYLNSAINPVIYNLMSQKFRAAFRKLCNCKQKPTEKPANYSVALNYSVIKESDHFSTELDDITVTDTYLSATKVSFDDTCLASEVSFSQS
Chain of Cytochrome P450 2D6 (Homo sapiens) (P10635 whole entry, looked up): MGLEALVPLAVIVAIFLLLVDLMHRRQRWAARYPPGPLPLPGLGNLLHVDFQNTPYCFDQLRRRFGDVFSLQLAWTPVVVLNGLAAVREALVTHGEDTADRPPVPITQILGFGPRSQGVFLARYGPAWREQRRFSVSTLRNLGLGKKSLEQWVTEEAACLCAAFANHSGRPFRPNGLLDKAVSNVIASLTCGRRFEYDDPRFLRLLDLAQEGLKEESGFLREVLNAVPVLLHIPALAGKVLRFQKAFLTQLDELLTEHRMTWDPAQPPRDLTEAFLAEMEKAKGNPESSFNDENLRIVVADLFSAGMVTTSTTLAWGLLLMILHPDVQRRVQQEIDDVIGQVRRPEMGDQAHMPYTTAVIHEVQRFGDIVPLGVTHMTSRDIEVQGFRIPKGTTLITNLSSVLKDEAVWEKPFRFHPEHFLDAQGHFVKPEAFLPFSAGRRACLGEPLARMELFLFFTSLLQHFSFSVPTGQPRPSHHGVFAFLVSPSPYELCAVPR
Chain of Nuclear receptor subfamily 1 group I member 2 (Rattus norvegicus) (Q9R1A7 whole entry, looked up): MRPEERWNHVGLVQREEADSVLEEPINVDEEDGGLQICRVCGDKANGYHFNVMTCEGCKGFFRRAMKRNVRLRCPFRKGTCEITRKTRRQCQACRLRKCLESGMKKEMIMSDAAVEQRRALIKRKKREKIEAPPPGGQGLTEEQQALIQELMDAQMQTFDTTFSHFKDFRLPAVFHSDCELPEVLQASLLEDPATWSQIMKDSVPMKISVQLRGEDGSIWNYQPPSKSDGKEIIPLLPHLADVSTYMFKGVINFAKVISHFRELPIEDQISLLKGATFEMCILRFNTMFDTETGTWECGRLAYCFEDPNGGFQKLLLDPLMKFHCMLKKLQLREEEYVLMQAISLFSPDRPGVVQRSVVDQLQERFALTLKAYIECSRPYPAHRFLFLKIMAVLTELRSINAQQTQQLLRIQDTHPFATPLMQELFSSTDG

For the compound `CCCCC/C=C\C/C=C\CCCCCCCC(=O)O`, the Potency result in assay [1], in assay [2], in [3], in assay [4], in assay [5] and in [6] was “inactive” each time. Besides, the Potency entry in assay [8], in [9], in assay [11], in assay [12] and in assay [15] was “inactive” throughout. Further, the compound was classed as inactive in assay [7]. Besides, the results for the Potency in [10], in assay [13] and in [16] were 60.1 µM (active), 60.1 µM (active) and 31.2 µM (active), respectively. Further, the max activation in [14] is -4.54%.
Regarding `CCCCCCC1CCCC(=O)O1` (stereo unspecified), the Potency entry in assay [1], in assay [3], in assay [17], in assay [4], in [5] and in assay [6] was “inactive” throughout. For the same compound, the Potency entry in assay [8], in assay [10], in [11] and in assay [12] was “inactive” throughout. In addition, the compound was classed as inactive in assay [7].
Consider `Cc1cc(=O)oc2cc(O)cc(O)c12`, for which the Potency entry in [1], in [2], in assay [3], in [4], in assay [6] and in [8] was “inactive” in each case. In addition, the Potency result in assay [9], in assay [11] and in assay [16] was “inactive” in each case. Besides, in assay [7], the compound was called inactive. Moreover, in assay [13], the Potency is 61.3 µM (active).
In the case of `Cc1cc(-c2ccc(N=Nc3cc(S(=O)(=O)O)c4ccccc4c3N)c(C)c2)ccc1N=Nc1cc(S(=O)(=O)O)c2ccccc2c1N`, the values for the Potency in assay [1], in [10] and in [16] were 30.8 µM (active), 54.8 µM (active) and 2.26 µM (active), respectively. In addition, the Potency result in [2], in assay [3], in assay [4], in [5], in [6] and in assay [9] was “inactive” each time. In addition, the Potency entry in assay [11] and in assay [12] was “inactive” throughout. Moreover, the compound was classed as inactive in [7].
On to `CCO[Si](OCC)(OCC)OCC`, for which the Potency result in assay [1], in [3], in assay [17], in [4], in assay [5] and in assay [18] was “inactive” in each case. Moreover, the Potency result in assay [8], in [9], in assay [10], in assay [11], in assay [12] and in [16] was “inactive” in each case.
Consider `C#C[C@]1(OC(C)=O)CC[C@H]2[C@@H]3CCC4=C/C(=N/O)CC[C@@H]4[C@H]3CC[C@@]21CC`, for which the Potency result in assay [1], in assay [4], in [5], in assay [18], in [6] and in assay [9] was “inactive” throughout. Also, the Potency result in assay [11], in assay [12] and in assay [19] was “inactive” throughout. Besides, the Potency is 29.8 µM (active) in assay [2], 29.8 µM (active) in assay [13], 7.94 µM (active) in assay [15] and 27.5 µM (active) in [16]. Further, the compound was called inactive in [7].
Turning to `O=S(=O)(O)c1ccc(Nc2nc(Nc3ccc(/C=C/c4ccc(Nc5nc(Nc6ccc(S(=O)(=O)O)cc6)nc(N(CCO)CCO)n5)cc4S(=O)(=O)O)c(S(=O)(=O)O)c3)nc(N(CCO)CCO)n2)cc1`, the Potency result in assay [1], in assay [3], in assay [17], in [4], in assay [5] and in [6] was “inactive” throughout. In addition, the Potency result in [8], in [9], in assay [10], in assay [11], in assay [12] and in assay [16] was “inactive” each time. For the same compound, the Potency in [18] was 33.1 µM (active). In addition, the compound was called inactive in assay [7].
For the compound `CCN(CC)c1ccc2c(-c3ccc(S(=O)(=O)O)cc3S(=O)(=O)[O-])c3ccc(=[N+](CC)CC)cc-3oc2c1`, the Potency in assay [1] was 7.07 µM (active); in assay [8], 5.01 µM (active); in assay [10] it was 6.31 µM (active); in assay [12] it was 8.91 µM (active); in assay [16], 29.2 µM (active). The Potency entry in [2], in assay [3], in assay [4], in assay [6] and in assay [11] was “inactive” each time. For the same compound, the compound was called inactive in assay [7].
